Screens deposited in PubChem by several laboratories.
TIM10 inh = growth inhibitors of TIM10 yeast strain | S. cerevisiae TIM10 strain growth, BacTiter-Glo luminescence, 24 h | inhibition, % at 10 µM | 1.4% of 330,000 active | AID 463195;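 active = inhibition of 40% or more at the single tested concentration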;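 also: wild-type TIM10 isogenic control strain grown at permissive 25 °C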
tim23-1 inh = inhibits growth of tim23-1 mutant yeast. S. cerevisiae tim23-1 growth, BacTiter-Glo luminescence, 24 h. inhibition, % at 20 µM. 1.3% of 330,000 active. AID 463212;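 active = growth inhibition of the mutant yeast at or above 50%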;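 also: temperature-sensitive mutant grown at 25 °C; plate controls were DMSO-treated mutant yeast for no effect and medium wells lacking yeast for full effect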
SKKanGAS inh = blocks kanamycin growth of S. pyogenes SKKanGAS strain; 1.3% of 300,000 active; inhibition, % at 7.5 µM; BacTiter-Glo, 6 h; AID 1662;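 active = mean replicate score, as percent of positive control median, at least 50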;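 also: strain carries kanamycin resistance gene driven by streptokinase promoter and grows in 40 µg/ml kanamycin; loss of luminescence reflects streptokinase promoter inhibition or plain growth inhibition; 0% = median of DMSO wells and 100% = positive control at its reference dose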
tim10-1 inh = tim10-1 yeast growth inhibition; S. cerevisiae tim10-1 ts strain growth, BacTiter-Glo, 24 h; inhibition, % at 20 µM; 2.2% of 330,000 active; AID 463190;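 active = inhibition of at least 40%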;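 also: mutant grown at 25 °C; 0% = DMSO wells with yeast and 100% = wells holding no yeast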
NALP1 inh = inhibitors of NALP1 inflammasome in yeast. S. cerevisiae NALP1/ASC/caspase-1 growth, X-gal OD620, 72 h. inhibition, % at 10 µM. 0.61% of 280,000 active. AID 2071; in the data active = inhibition mostly above about 24%, no sharp cut-off; inactive = mostly below about 32%
NLRP3 yeast inh = inhibitors of NALP3 inflammasome in yeast. Yeast reconstituted NLRP3/ASC/caspase-1, beta-gal luminescence, 24 h. inhibition, % at 10 µM. 0.39% of 330,000 active;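 active = inhibition of 50% or more; inactive = inhibition below 50%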;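 also: plate controls were induced DMSO wells for no effect and uninduced yeast grown without galactose for full effect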
NALP3 yeast conf = confirmation of NALP3 inhibitors in yeast. shares compounds with NLRP3 yeast inh. yeast expressing human NALP3, luminescence. inhibition, % at 10 µM. 81% of 1,300 active. AID 435006; in the data active = inhibition above about 48%
Casp1-ASC yeast = active in yeast caspase-1-ASC counter-screen for NALP3 inhibitors; 66% of 1,000 active; AID 488784; yeast expressing Caspase-1-ASC, luminescence counter screen; shares compounds with NLRP3 yeast inh; inhibition, % at 10 µM
NALP3 yeast rt = retest-confirmed inhibitor of NALP3 in yeast; 53% of 1,000 active; inhibition, % at 10 µM; shares compounds with NLRP3 yeast inh; yeast expressing human NALP3, luminescence read-out
The depositor's hits bear a star; . = no result given. The list is not random: actives were taken first. Their share in the collection is about 4.9%. Rule as the data show it, unless noted: active = inhibition above about 50%; inactive = the rest.

SMILES	TIM10 inh	tim23-1 inh	SKKanGAS inh	tim10-1 inh	NALP1 inh	NLRP3 yeast inh	NALP3 yeast conf	Casp1-ASC yeast	NALP3 yeast rt
CCc1ccc(C(=O)NNC(=O)c2ccc(=O)n(C)n2)cc1	-0.5	-3.4	-3.5	-6.2	-2.5	8.6	.	.	.
CCCCCC(=O)N1CCN(CCN=CC2=C(O)CC(c3ccc(OC)c(OC)c3)CC2=O)CC1 (stereo unspecified)	15.0	10.6	1.9	13.6	5.2	57.8*	65.7*	42.9	37.5
CCCCn1c(N)c(N(CC(C)C)C(=O)C2CCN(S(=O)(=O)c3ccc(Cl)cc3)CC2)c(=O)[nH]c1=O	6.6	5.3	0.3	21.8	.	16.1	.	.	.
COc1ccc(Cl)cc1N(CC(=O)N(C)C)S(=O)(=O)c1ccc(C)c([N+](=O)[O-])c1	17.3	9.2	13.2	7.3	12.5	19.3	.	.	.
CCC(=O)N1CCc2cc(OC)c(OC)cc2C1COc1ccc(F)cc1 (stereo unspecified)	6.2	16.5	-2.0	14.8	11.0	8.2	.	.	.
CCc1nnc(NC(=O)c2ccncc2)s1	-0.4	9.6	-4.5	10.2	11.4	3.8	.	.	.
O=C(NNC(=S)NCc1ccccc1)c1ccc(Br)o1	7.2	13.4	-1.2	4.2	-20.8	17.4	.	.	.
CCC(=Nc1ccccc1O)C1=C(O)CC(c2ccccc2)CC1=O (stereo unspecified)	10.4	15.1	3.3	-8.3	31.7	62.1*	73.9*	55.0*	56.1*
CCCc1ccc(C(=O)NNc2cc(Cl)ccc2Cl)cc1	18.5	28.7	2.1	3.0	5.8	57.0*	53.8*	55.6*	49.0
CNC(=O)c1c(O)c2cccc3c2n(c1=O)CC3	36.8	37.1	4.1	-3.7	.	53.7*	60.0*	40.5	36.5
Oc1ccc(N=Nc2ccc3c(c2)OCCO3)c(O)c1	16.7	35.9	-3.9	31.4	.	50.1*	65.5*	.	.
COC(=O)c1ccccc1Oc1ccc(NC(=O)c2ccco2)cc1	16.5	20.3	-3.5	16.3	11.5	51.0*	68.4*	48.9	34.9
Cc1ccc(SCC(=O)Nc2ccc3c(c2)C(=O)N(C)C3=O)cc1	8.3	10.8	1.6	13.3	38.1	0.2	.	.	.
Cc1cc2c(cc1S(=O)(=O)NCc1ccc(N(C)C)cc1)OCC(=O)N2	3.0	-6.1	-6.0	4.0	23.1	-6.2	.	.	.
CCOc1ccccc1NC(=O)/C(C#N)=C/c1c(C)nn(-c2ccccc2)c1Cl	-2.6	-8.4	5.1	4.8	18.0	19.6	.	.	.
CC1CCN(S(=O)(=O)c2cccc(-c3cn4cc(Cl)ccc4n3)c2)CC1	25.5	33.9	0.9	19.7	2.2	64.4*	74.8*	38.0	33.4
Cc1c(/C(Cc2ccccc2)=N/O)c2ccccc2n1C	-0.3	16.1	-0.6	9.9	22.2	56.4*	60.8*	51.5*	52.8*
O=C(O)Cc1ccc(N=Cc2c(O)ccc3ccccc23)cc1	20.1	33.7	-2.4	-9.1	29.0	3.1	.	.	.
CC(C)(C)c1ccc(C(=O)Nc2cccc(-n3cnnn3)c2)cc1	21.0	44.6	-8.9	28.2	18.3	52.3*	65.0*	58.1*	26.6
N#Cc1nc(COc2ccccc2)oc1N1CCCCC1	-9.5	23.8	0.3	22.2	-2.6	61.6*	70.2*	59.8*	48.1
O=C(CCS(=O)(=O)Cc1ccccc1F)N1CCc2ccccc2C1	9.2	25.1	-5.0	15.5	3.7	0.9	.	.	.
Cc1ccc(S(=O)(=O)NC(C)(C)CN2CCCCC2)cc1	-22.9	-7.8	2.7	-29.3	14.6	15.9	.	.	.
Cc1ccc(-n2c(SCCN)nnc2-c2cccc(C)c2)cc1	-13.2	13.3	-6.4	10.6	.	77.7*	78.2*	.	.
Cc1ccc(C(=O)N2CC(=O)NC(=O)C2)cc1	-2.2	7.0	1.5	-6.6	8.1	50.6*	49.0*	7.6	10.0
O=[N+]([O-])c1ccccc1CNc1ccc(F)c(Cl)c1	21.7	37.4	19.2	35.9	44.9	9.8	.	.	.
SMILES	TIM10 inh	tim23-1 inh	SKKanGAS inh	tim10-1 inh	NALP1 inh	NLRP3 yeast inh	NALP3 yeast conf	Casp1-ASC yeast	NALP3 yeast rt
CCn1c(CC(=O)Nc2ccccc2)nnc1SCc1nc2ccccc2c(=O)[nH]1	-7.6	-1.3	-1.1	-2.4	.	10.3	.	.	.
CCOc1ccc(CCNC(=O)CN2C(=O)NC3(CCCCCC3)C2=O)cc1OCC	0.0	2.8	.	-0.1	.	6.8	.	.	.
CNc1nc(SCc2ccc(C)cc2)nc2c1CCCC2	11.6	33.5	2.6	27.8	99.4*	97.3*	99.3*	98.7*	99.2*
NCCc1nnc(SCc2c(Cl)cccc2Cl)o1	-4.7	-4.7	-3.8	-10.0	39.1*	83.5*	82.2*	83.2*	91.5*
COC(=O)c1sccc1NC(=O)COc1cccc(C)c1	-40.4	18.5	-1.7	0.1	.	54.3*	57.7*	31.4	30.1
Cc1ccc2nc(-c3ccccn3)cc(C(=O)NCCc3ccc(F)cc3)c2c1	21.1	24.0	0.5	27.3	-0.8	28.5	.	.	.
CCOC(=O)c1c(CCl)nc2ccccc2c1-c1ccccc1	-9.6	29.4	11.6	-8.1	.	10.4	.	.	.
COc1ccc(NC(=O)N(C)C[C@H]2Oc3ccc(NC(=O)Nc4c(C)noc4C)cc3C(=O)N([C@H](C)CO)C[C@@H]2C)cc1	-6.7	8.9	.	1.7	.	9.4	.	.	.
CC(=O)Nc1ccc(S(=O)(=O)N(C#N)c2nc(C)cc(C)n2)cc1	-5.0	-9.9	-13.7	-16.8	6.2	18.6	.	.	.
COc1cc2c(cc1OC)C(c1cccc(Br)c1)CC(=O)N2 (stereo unspecified)	1.0	10.8	-2.1	-2.4	4.7	5.2	.	.	.
c1ccc2sc(-c3ccncc3)nc2c1	-13.1	17.0	-5.9	13.9	0.5	12.9	.	.	.
CC(=O)O[C@H]1CC[C@@]2(C)C(CCC3C2CC[C@]2(C)OC(=O)CCC32)C1 (stereo partly specified)	-47.3	-32.7	7.7	-48.8	20.9	59.9*	57.5*	58.7*	35.1
NCCc1nnc(SCC(=O)c2ccc(Cl)cc2)o1	-0.5	9.9	6.2	-0.5	30.5	56.3*	71.2*	.	.
CC1(c2nnc(-c3ccccc3)o2)CC(c2ccc(Cl)cc2)=NO1 (stereo unspecified)	-21.4	26.8	-6.2	6.0	6.1	51.9*	56.1*	25.9	21.9
CCOc1ccc(/C(O)=C2/C(=O)C(=O)N(CCCN3CCOCC3)C2c2ccc(F)cc2)cc1C (stereo unspecified)	6.8	7.0	6.0	4.4	-4.2	50.4*	66.7*	48.1	28.1
